Screening data from PubChem.
Cav32 inh: blocks human Cav3.2 T-type calcium channel | B-score at 10 µM | actives 4% (n = 100,000) | Cav3.2-expressing cells, Fluo-4 calcium fluorescence FDSS; stronger effect = lower value | AID 449739 | O95180;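 active = single-dose well whose peak fluorescence ratio is a statistical outlier from its plate by either plate-standardised score or position-corrected B-score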
CYP2C19 inhib: human CYP2C19 inhibition; inhibition, % at 5 µM; actives 21% (n = 96,000); CYP2C19 Supersomes, luciferin-H EGE luminescence, 30 min; AID 778;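 active = CYP2C19 inhibition above a set limit at 5 µM in the primary screen, cut at about 50% in these data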;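 note: plate controls were negative control wells for no effect and 2.5 mM tranylcypromine positive control for full effect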
Target sequence (P33261 whole entry, looked up): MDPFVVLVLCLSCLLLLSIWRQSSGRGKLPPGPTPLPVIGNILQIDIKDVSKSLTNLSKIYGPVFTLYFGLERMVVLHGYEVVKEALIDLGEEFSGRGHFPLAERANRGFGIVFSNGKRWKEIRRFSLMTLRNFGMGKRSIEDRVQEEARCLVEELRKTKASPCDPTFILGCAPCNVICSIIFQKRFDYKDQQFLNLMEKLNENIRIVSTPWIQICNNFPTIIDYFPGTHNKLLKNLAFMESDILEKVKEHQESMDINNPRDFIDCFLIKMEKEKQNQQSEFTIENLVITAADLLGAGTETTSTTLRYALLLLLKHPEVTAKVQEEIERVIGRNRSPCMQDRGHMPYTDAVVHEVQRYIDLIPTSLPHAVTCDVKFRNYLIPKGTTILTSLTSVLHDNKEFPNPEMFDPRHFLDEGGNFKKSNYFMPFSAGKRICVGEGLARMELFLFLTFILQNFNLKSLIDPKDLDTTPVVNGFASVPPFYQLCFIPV
CYP2C9 inhib: blocks human cytochrome P450 2C9. P11712. CYP2C9 Supersomes, luciferin-H conversion, luminescence. inhibition, % at 5 µM. actives 20% (n = 96,000). AID 777;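 active = blocking of liver enzyme CYP2C9 beyond about 50% at 5 µM, limit read from the data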
CYP2C9 act: CYP2C9 (human) activation; P11712; recombinant CYP2C9, luciferin-H conversion, luminescence; stronger effect = higher value; factor 1 = untreated enzyme, 0 = blocked; activation factor at 5 µM; actives 1.4% (n = 96,000); AID 1024;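 active = activation factor of 2 or more for CYP2C9 at a 5 µM dose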;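 note: 0 = sulfaphenazole-blocked wells and 1 = vehicle-only wells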
CYP2C19 act: cytochrome P450 2C19 (human) activation | P33261 | recombinant CYP2C19, luciferin-H EGE luminescence; stronger effect = higher value; 0 = fully inhibited enzyme, 1 = untreated enzyme | activation factor at 5 µM | 96,000 tested, under 10 active;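 active = activation factor of at least 2 at 5 µM in the primary screen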;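 note: 0 = wells with 2.5 mM tranylcypromine and 1 = vehicle-only wells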
Numbers without * were called inactive; . = no result shown. Shown are actives, neighbours in structure and some others; about 27% of the full set was active somewhere.

SMILES	Cav32 inh	CYP2C19 inhib	CYP2C9 inhib	CYP2C9 act	CYP2C19 act
COc1ccccc1NC(=O)CCCC(=O)OCC(F)(F)C(F)F	0.82	87*	-182	2.8*	0.1
C=CCn1c(SCC(=O)Nc2sccc2C#N)nc2sc(C)c(C)c2c1=O	0.1	-7	30	0.7	1.1
CCC1CCCCN1S(=O)(=O)c1ccc(S(=O)(=O)N(Cc2cccs2)C2CC2)cc1 (centres undefined)	2.1	69*	71*	0.3	0.3
O=C(NC1(C(F)(F)F)C(=O)Nc2c1c(=O)[nH]c(=O)n2-c1ccccc1)c1cccnc1 (centres undefined)	-3.6	12	14	0.9	0.9
Cc1cc(C)cc(NC(=O)CN(Cc2ccccc2)S(C)(=O)=O)c1	-3.1	.	.	.	.
O=c1c2ccccc2oc2ccc(-c3ccc4[nH]ccc4c3)cc12	-0.016	.	.	.	.
C#CC(CC)(CC)NC(=O)c1c(C)noc1C	0.34	4	-6	1.1	1
C[C@H](NS(=O)(=O)c1ccccc1F)C(=O)OCC(=O)N1CCc2ccccc21	1.7	4	-76	1.8	1
Cc1cc(NC(=O)c2sccc2C)n(-c2cccc(Cl)c2)n1	-0.8	96*	52*	0.5	0
CCCCOC(=O)c1ccc(NC(=O)Nc2ccc(OC)c(OC)c2)cc1	0.7	16	39	0.6	0.8
CC(=O)c1c(O)cc(O)c(C(C)=O)c1O	-5.4*	.	.	.	.
COc1ccc(-c2nnn(CCc3nn[nH]n3)n2)cc1	0.34	.	.	.	.
O=C(NCc1ccc(Cl)cc1Cl)c1ccccn1	-1.6	99*	-23	1.2	0
COc1ccccc1-c1nnc2sc(COc3ccccc3)nn12	0.55	28	37	0.6	0.7
CSc1ccc(Cn2nnc(C(=O)Nc3ccc(C)c(C)c3)c2N)cc1	0.046	37	25	0.7	0.6
O=C1CCCCCCC1Sc1ccccc1[N+](=O)[O-] (centres undefined)	-0.64	50*	-16	1.2	0.5
Cc1ccc(-n2nnnc2SC(C)C(N)=O)c(C)c1 (centres undefined)	0.0073	16	-19	1.2	0.8
COCCN(C(=O)CNC(=O)c1cccs1)C(C(=O)NC1CCCCC1)c1ccco1 (centres undefined)	0.1	6	-6	1.1	0.9
Cc1cc(NC(=O)NC(=O)c2ccc(F)cc2F)n[nH]1	-0.62	28	-4	1	0.7
Cc1ccc(S(=O)(=O)NNC(=O)C2CCN(Cc3ccccc3)CC2)cc1	0.94	.	.	.	.
Cc1cccc(NC(=O)CN(C)S(=O)(=O)c2ccc(Br)cc2)n1	-1.1	96*	7	0.9	0
CCOC(=O)COc1c(OC)cc(Cl)cc1C1Nc2ccccc2C(=O)N1c1cccc(C)c1 (centres undefined)	-2.6	95*	95*	0.1	0.1
CN(CC(N)=O)S(=O)(=O)c1ccc(F)cc1	0.48	0	-5	1.1	1
CCOC(=O)c1c(C)nc2sc(C(=O)Nc3ccccc3)c(N)c2c1-c1ccc(OC)cc1	-3.4	76*	82*	0.2	0.2
CC(Cc1ccccc1)C(=O)N[C@@H](CO)Cc1ccccc1 (some centres undefined)	1	.	.	.	.
SMILES	Cav32 inh	CYP2C19 inhib	CYP2C9 inhib	CYP2C9 act	CYP2C19 act
O=C(/C=C/c1ccc(OCCCF)cc1)NCc1ccc(Cl)cc1	.	34	10	0.9	0.7
CCCn1c(SCC(=O)N2CCc3ccccc32)nnc1-c1ccco1	0.38	49	19	0.8	0.5
COc1ccccc1NS(=O)(=O)c1ccc2c(c1)n(C)c(=O)n2C	0.58	72*	2	1	0.3
Cc1cc(C)n(-c2ncnc3sc4c(c23)CC(C)CC4)n1 (centres undefined)	-0.017	88*	49	0.5	0.1
COCCN1C(=O)N[C@@H](c2ccco2)C(C(C)=O)=C1C	0.56	.	.	.	.
O=S(=O)(Nc1ccc(O)c(Sc2nc3ccccc3s2)c1)c1ccc(Cl)cc1	.	-1	14	0.9	1
Clc1ccc2c(c1)c1ccccc1n2CN1CCOCC1	-0.44	72*	49	0.5	0.3
C/C(=N/NS(=O)(=O)c1ccc(Br)cc1)c1ccc(NC(=O)c2ccc(C)o2)cc1	-1.8	50	98*	0	0.5
CCOc1ccc(NCC(=O)Nc2ccc(C)cc2C)cc1	-1.7	11	8	0.9	0.9
CCOC(=O)c1c(C)n(C)c2c(C)cc(O)c(OC(=O)CC)c12	-0.29	4	5	1	1
Cc1c(NC(=O)c2ccc(N3CCCC3)c([N+](=O)[O-])c2)cccc1-c1nc2ccccc2s1	-4.6*	18	56*	0.4	0.8
CCc1ccc(-c2cn(-c3nc(C)cc(C)n3)c(=N)o2)cc1	-0.027	59*	23	0.8	0.4
Cc1cc(C)c2c(N)c(C(=O)N3CCN(c4ncccn4)CC3)sc2n1	0.2	50*	42	0.6	0.5
O=C(N[C@@H](Cc1ccccc1)C(=O)O)c1c(F)c(F)c(F)c(F)c1F	1.5	.	.	.	.
O=S(=O)(c1cccc(-c2nnc(SCc3nc4ccccc4s3)o2)c1)N1CCOCC1	.	51*	50	0.5	0.5
O=C(COc1ccccc1F)Nc1ccc(S(=O)(=O)NCc2ccco2)cc1	-3.6	17	53*	0.5	0.8
COC(=O)CN1C(=O)[C@@H]2[C@H](C1=O)[C@@H]1CC(C(=O)OC)=C[C@@H](C(=O)OC)[C@@H]3C1=C(C(=O)[C@@]3(C)NC(=O)c1ccccc1)[C@@H]2C	-1.3	.	.	.	.
CCn1c2ccccc2c2cc(N=C3SC(CC(=O)Nc4ccccc4OC)C(=O)N3C)ccc21 (centres undefined)	-0.43	38	87*	0.1	0.6
COc1ccc(N(CC(=O)N2CCCCC2)S(=O)(=O)c2ccccc2)c(OC)c1	1.4	53*	49	0.5	0.5
Cn1nc(Oc2nc(N3CCOCC3)nc(N3CCOCC3)n2)ccc1=O	0.44	-5	-6	1.1	1.1
CCOc1ccc(C2C(C#N)=C(N)SC(N)=C2C#N)c(OCC)c1	1.7	20	37	0.6	0.8
CCOCCCNC(=O)CC1Oc2ccc(C)cc2NC1=O (centres undefined)	0.62	13	-28	1.3	0.9
CC(C)c1nnc(NC(=O)CCC(=O)NCc2cccs2)s1	-0.38	-6	9	0.9	1.1
Cn1cc(S(=O)(=O)N2CCN(C(=O)c3ccco3)CC2)c(=O)n(C)c1=O	-0.17	-15	-22	1.2	1.1
FC(F)(F)c1nnc2sc(-c3cccs3)nn12	0.24	4	2	1	1
Cc1ccc(S(=O)(=O)N=S(CC2CC2(Cl)Cl)CC2CC2(Cl)Cl)cc1 (centres undefined)	-1	62*	44	0.6	0.4
COc1ccc(OC)c(C(=O)CSc2nnc(-c3cccnc3)n2C)c1	0.0017	72*	-12	1.1	0.3
O=C1N=C(O)CN1/N=C/c1ccc(-c2ccc([N+](=O)[O-])cc2)o1	0.19	.	.	.	.
Cc1ccc(S(=O)(=O)N(CC(=O)O)Cc2ccccc2F)cc1	0.029	-2	51*	0.5	1
